Compound activity: PubChem, National Center for Advancing Translational Sciences (NCATS)
CRE Fsk mod: modulators of forskolin-stimulated CRE signaling in CHO cells; 71,000 compounds, 2.5% hits; CHO CRE-bla reporter (cAMP response element driving beta-lactamase), forskolin EC10, beta-lactamase ratio; Potency, µM (titrated, usually from 38.2 µM), inactives show top-dose activity change, negative = inhibition, hits mostly activators; active = well fitted activation curve with a large enough effect in the signal ratio, with a control signal flat, not every such curve was filed as active; inconclusive = small, poorly fitted or top-dose-only effect, or effect the other way, or a change in a side signal; the % refers to the signal ratio; note: potency is the fitted concentration of half-maximal effect; % of control where 0% means no effect
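qHTS titration format; CRE-bla CHO reporter; stimulus EC10 NKH 477, a water-soluble forskolin. Read: CCF4 460/530 nm ratio. Potency expressed as AC50 for activators or inhibitors.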
A350 autofl: compounds fluorescent in Alexa 350 spectral region; Compound autofluorescence, 340/450 nm, Alexa 350 dye-equivalents; hits give high values; 59,000 compounds, 11% hits; AID 590; max dye-equivalent concentration, M; in the data active = max dye-equivalent concentration above about 10 nM; inconclusive = mostly about 1.1 nM to 9.6 nM
4MU fluor: 4-MU region autofluorescence; max dye-equivalent concentration, M; 59,000 compounds, 11% hits; compound autofluorescence, 340/450 nm, 4-MU equivalents; hits give high values; AID 589; in the data active = max dye-equivalent concentration above about 10 nM; inconclusive = mostly about 1.1 nM to 9.6 nM
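Compounds in 100 mM Tris, pH 8.0, sat 15 min at room temperature before fluorescence was read at 340 nm excitation/450 nm emission; a per-plate six-point 4-MU standard curve converted signals to dye-equivalent concentration at each compound concentration.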
HADH2 inh: blocks human hydroxyacyl-CoA dehydrogenase type II; Q99714; recombinant HADH2, NADH fluorescence, beta-hydroxybutyryl-CoA; Potency, µM (series often up to 57.1 µM), inactives show at the highest dose activity change, negative = inhibition, actives largely listed as inhibitors; 73,000 compounds, 3.4% hits; AID 886; note: potency is the fitted concentration of half-maximal effect; % is set by controls: 0 for no effect and ±100 for the full control effect; nearly all actives have a fitted effect of over 60% in size
Target sequence (Q99714 whole entry, looked up, one chain of several): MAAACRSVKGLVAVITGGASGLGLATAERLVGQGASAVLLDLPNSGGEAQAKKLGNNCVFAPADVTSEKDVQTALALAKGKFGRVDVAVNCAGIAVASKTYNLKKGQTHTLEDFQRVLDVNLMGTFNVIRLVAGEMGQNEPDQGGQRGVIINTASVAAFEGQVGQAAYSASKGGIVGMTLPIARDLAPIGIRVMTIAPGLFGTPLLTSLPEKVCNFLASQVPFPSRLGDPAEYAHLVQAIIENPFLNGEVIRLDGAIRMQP
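E. coli-expressed His-tagged HADH2 tested at 20 nM in alkaline Tris buffer (pH 9.0); oxidation of 90 uM beta-hydroxybutyryl-CoA with 1 mM NAD+ tracked fluorimetrically for 4 min.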
AID923: qHTS Assay for Allosteric/Competitive Inhibitors of Caspase-1: Spectroscopic Profiling in AFC Spectral Region; Potency, µM (titrated, usually from 57.5 µM), inactives show at the highest dose fluorescence increase, most hits filed as activators; AID 923, 2007; compound fluorescence, AFC spectral region (405/520 nm); 75,000 compounds, 1.1% hits; note: potency is the fitted concentration of half-maximal effect; 0% is about no effect
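Titrations up to 57 uM read every 20 sec for 3 min (405/520 nm) with 50 nM caspase 1 and 5 uM Ac-WEHD-AFC, pH 7.5 HEPES buffer. Fluorescence-vs-time intercept gave baseline, scaled against on-plate AFC standard.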
HSD17B inh: blocks hydroxysteroid 17-beta dehydrogenase activity. Potency, µM (titrated, usually from 57.1 µM), for the others: at the top dose activity change, negative = inhibition, hits mostly inhibitors. AID 893. Q99714. recombinant HSD17B10, NADH fluorescence kinetic. 75,000 compounds, 7.6% hits;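 note: the protocol describes HADH2 (HSD17B10) and not the HSD17B4 of the title; potency is the fitted concentration of half-maximal effect; % is set by controls: 0 for no effect and ±100 for the full control effect; nearly all actives have a fitted effect of over 70% in size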
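Activity followed as NADH fluorescence increase (ex 360, em 450 nm) every 30 seconds for 4 min, using final 90 uM beta-hydroxybutyryl CoA and 1 mM NAD+. Recombinant His-tagged enzyme, 20 nM, pH 9.0 Tris buffer, 15 min compound preincubation.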
* hit, by the source's call; i = inactive; ? = inconclusive; nt = no result shown; ! = not confirmed by another sample; [ ] = another dose, or the depositor's remark. Hits are enriched below; roughly 14% of the tested compounds scored in any of these assays. Unless noted, calls come from the whole dose curve; as a rule, active = well fitted curve in the direction sought with a large enough effect; inconclusive = small, poorly fitted or top-dose-only effect, or another doubt; inactive = no such curve, though single readings can be large; an effect the other way counts as inactive or inconclusive.

SMILES | CRE Fsk mod | A350 autofl | 4MU fluor | HADH2 inh | AID923 | HSD17B inh
O=C1C2=C(Nc3ccccc3SC2c2ccco2)c2ccccc21 (centres undefined) | ? | nt | nt | 25µM* | -3% | -15%
CCCn1c(C)nc2c(NCCCCN3CCCC3)nc(C)nc21 | -4% | nt | nt | -1% | -1% | 19%
CC(=O)[C@]1(O)CCC2C3CCC4=CC(=O)CC[C@@]4(C)C3CC[C@]21C (some centres undefined) | nt | nt | nt | nt | 0% | 6%
CN(C)/C=C(\C#N)c1nc2ccccc2[nH]1 | 4% | i | i | -7% | 1% | -9%
CCOC(=O)c1c(CN2CCCCC2)n(C)c2cc(Br)c(OC)cc12 | 10µM* | i | i | -4% | 0% | -4%
COc1ccccc1Oc1c(C)oc2c(CN3CCN(CCO)CC3)c(O)ccc2c1=O | -1% | 2e-06M* | 1.3e-06M* | ? | 7% | 32µM*
CCOC(=O)C1CCCN(C(=O)C2CCN(S(=O)(=O)CC)CC2)C1 (centres undefined) | ? | ? | ? | 6% | 2% | 4%
O=c1cnnc(SCCc2ccccc2)[nH]1 | 9% | 5.8e-07M* | 7e-07M* | 201% | 17% | 25µM*
COCCNc1nc(-c2ccccc2OC)nc2ccccc12 | 21% | i | i | ? | -1% | -26%
Oc1ccccc1-c1nc(NCc2ccco2)c2ccccc2n1 | nt | i | i | nt | nt | nt
CN(C)[C@H]1C(=O)C(C(=O)NCN2CCCC2)=C(O)[C@]2(O)C(=O)C3=C(O)c4c(O)cccc4[C@@](C)(O)[C@H]3C[C@@H]12 | 2%[17.1 µM] | ? | ? | ? | -1%[25.7 µM] | ?
O=c1c(O)c(-c2ccc(O)c(O)c2)oc2c(OC3OC(CO)C(O)C(O)C3O)c(O)cc(O)c12 (centres undefined) | nt | nt | nt | nt | -3% | -29%
Cc1cc(C(F)(F)F)nc(NCc2ccc(F)cc2)n1 | ? | i | i | 0% | -2% | ?
CC(=O)Nc1ccc(S(=O)(=O)N2CCN(c3nc(NC4CCCC4)c4ccccc4n3)CC2)cc1 | ? | nt | nt | ? | 2% | 16µM*
CCC(C)NC(=O)C1(C)CCC(=O)N1Cc1ccccc1OC (centres undefined) | -9% | i | i | 1% | 0% | 1%
Fc1ccc(CNc2nc(-c3ccco3)cc(C(F)(F)F)n2)cc1 | -4% | 2.4e-08M* | 2.8e-08M* | ? | 2% | 25µM*
O=C(NCCC[N+]1=CC=N[C@H]1c1ccccc1)N1CCCc2nc(-c3ccc(Br)cc3)ccc21 | nt | nt | nt | 25%[11.4 µM] | 0%[11.5 µM] | -1%[11.4 µM]
CN(Cc1cnc2nc(N)nc(N)c2n1)c1ccc(C(=O)N[C@H](CCC(=O)O)C(=O)O)cc1 | ? | 9.2e-08M* | 1.1e-07M* | ? | 4%[25.7 µM] | -3%[25.6 µM]
COc1ccc(-c2nc(SC)n(C(=O)c3ccco3)n2)cc1 | -7% | 8.3e-08M* | 7.3e-08M* | 20µM* | -1% | 32µM*
COc1ccc(CCNc2nc(-c3ccco3)cc(C(F)(F)F)n2)cc1OC | ? | i | i | -16% | 2% | 0%
CCCCN(Cc1cc2cc(OC)ccc2[nH]c1=O)C(=O)c1ccco1 | ? | 1.4e-07M* | 3.1e-07M* | 12% | 3% | 25µM*
CC(C)(C)c1ccc(O)c(CN(Cc2cc(C(C)(C)C)ccc2O)C2CCCCC2)c1 | -5%[7.6 µM] | i | i | 13%[11.4 µM] | -3%[11.5 µM] | -3%[11.4 µM]
CCCC(=O)N(Cc1cc2ccccc2[nH]c1=O)c1ccccc1OC | nt | i | i | nt | nt | nt
c1ccc(-n2c(-c3ccncc3)nnc2-c2ccco2)cc1 | 18% | i | i | -2% | 1% | ?
C[C@]12CCC(=O)C=C1CC[C@@H]1[C@@H]2CC[C@@]2(C)[C@H]1CC[C@]2(O)C(=O)CO | nt | i | i | -3% | -1% | 25µM*
SMILES | CRE Fsk mod | A350 autofl | 4MU fluor | HADH2 inh | AID923 | HSD17B inh
CC(=O)Nc1cc2c(=O)n(Cc3ccccc3)c(C)nc2cc1N1CCOCC1 | 14% | ? | ? | 8% | -1% | 9%
Cc1nc(NC2CCCCC2)c2nc(-c3ccccc3)n(C(C)CN(C)C)c2n1 (centres undefined) | 1% | nt | nt | -23% | -3% | 25µM*
NCCOc1ccccn1 | 25%[7.6 µM] | i | i | 1%[11.4 µM] | 0%[11.5 µM] | 3%[11.4 µM]
O=C(NCCOC(=O)c1cccs1)c1cccnc1 | -3% | i | i | -1% | 0% | -4%
Cc1cc(N=Cc2c(CO)cnc(C)c2O)c(N=Cc2c(CO)cnc(C)c2O)cc1C.[Zn] | 1%[7.6 µM] | ? | ? | 0%[11.4 µM] | 0%[11.5 µM] | ?
CCOC(=O)N1CCC(NC(=O)c2ccc3c(=O)n4c(nc3c2)CCCC4)CC1 | 20% | i | i | 7% | 0% | 15%
COC(=O)c1ccccc1NC(=O)COC(=O)c1ccc(C)c(NC(=O)c2ccco2)c1 | 2.5µM* | i | i | -6% | 2% | 32µM*
CCCCCCn1c(N2CCN(c3cccc(Cl)c3)CC2)nc2c1c(=O)[nH]c(=O)n2C | ? | i | i | 3% | -1% | 0%
O=C(OC1CCCCC1)c1ccc2c(c1)C1C=CCC1C(C(=O)O)N2 (centres undefined) | -17% | i | i | 6.3µM* | 3% | 2.5µM*
Cc1nn2c(-c3ccccc3)c(-c3ccccc3)nc2[nH]c1=O | -5% | 2.3e-08M* | 1.7e-08M* | -4% | 13% | -14%
Cc1ccc2c(c1)N(CCC(=O)NCCCOC(C)C)C(=O)C(C)O2 (centres undefined) | 13µM* | i | i | 7% | -1% | 3%
Oc1c(C(c2cccs2)N2CCN(c3cccc(Cl)c3)CC2)sc2ncnn12 (centres undefined) | 13µM* | nt | nt | 1% | -2% | 8%
COC(=O)C1=C(C)N(Cc2ccccc2)C2=C(C(C)=O)C(c3ccccc3)[C@@](O)(C(=O)OC)C(=O)N2C1c1ccccc1 (some centres undefined) | nt | nt | nt | 3.2µM*! | 2%[11.5 µM] | -1%[11.4 µM]
Cc1ccc(-c2nc3ncccc3o2)cc1NC(=O)Cc1ccc(Cl)cc1 | ? | nt | nt | 5%[11.4 µM] | 0% | -29%
O=C(CSc1nc2ccccc2o1)c1cc2ccccc2oc1=O | -14% | 1.1e-08M* | ? | -20% | 18% | ?
CC(=O)c1cc2c(cc1NC(=O)c1cc(C)nn1-c1ccccc1)OCO2 | 7.9µM* | nt | nt | 11% | 10% | 32µM*
Cc1ccc(C(=O)N2CCN(C(=O)CN3CCOCC3)C2)cc1 | ? | nt | nt | 12%[11.4 µM] | 2% | 0%
CN(C)C(=O)CSc1cccc2cccnc12 | -18% | 3.9e-08M* | 4.5e-08M* | 16µM* | 0% | 32µM*
Cc1ccc2cc(CN(Cc3ccco3)C(=O)c3cccs3)c(=O)[nH]c2c1 | ? | i | i | ? | 1% | 32µM*
